Experimental data taken from PubChem BioAssay AID1347165 (National Center for Advancing Translational Sciences (NCATS), 2019).
In all, about 220,000 compounds went through this assay and about 5,700 (2.6%) were called active. Another 18% or so got no clear call; they are omitted. The entries come from a sample that favours actives as a whole. Values without a mark were called inactive. Calls come from the whole dose curve; as a rule, active = well fitted inhibition curve with a large enough effect; inconclusive = small, poorly fitted or top-dose-only effect; inactive = no such curve, though single readings can be large or run the other way.

molecular target: Lysine-specific demethylase 5B (Homo sapiens) (UniProt Q9UGL1); test: Primary screen for KDM5B Histone Demethylases FDH-coupled qHTS; settings: FDH-coupled NADH fluorescence (FDH is formaldehyde dehydrogenase); series mostly up to 57.7 µM; activity change, negative = inhibition: at the top concentration; note: nearly all actives have a fitted effect of over 70% in size; for activity change, negative = inhibition: 0% is about no effect
In short: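 Compound dilutions met 200 nM (final) KDM5BΔAP for 10 min at room temperature before substrate addition. The substrate mix held 12.5 µM H3K4me3 with cofactors 25 µM α-ketoglutarate and 50 µM Fe²⁺. NADH signal gain over 30 min defined activity.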
Potency is the fitted concentration of half-maximal effect.

Lysine-specific demethylase 5B (Homo sapiens), sequence (Q9UGL1 whole entry, looked up): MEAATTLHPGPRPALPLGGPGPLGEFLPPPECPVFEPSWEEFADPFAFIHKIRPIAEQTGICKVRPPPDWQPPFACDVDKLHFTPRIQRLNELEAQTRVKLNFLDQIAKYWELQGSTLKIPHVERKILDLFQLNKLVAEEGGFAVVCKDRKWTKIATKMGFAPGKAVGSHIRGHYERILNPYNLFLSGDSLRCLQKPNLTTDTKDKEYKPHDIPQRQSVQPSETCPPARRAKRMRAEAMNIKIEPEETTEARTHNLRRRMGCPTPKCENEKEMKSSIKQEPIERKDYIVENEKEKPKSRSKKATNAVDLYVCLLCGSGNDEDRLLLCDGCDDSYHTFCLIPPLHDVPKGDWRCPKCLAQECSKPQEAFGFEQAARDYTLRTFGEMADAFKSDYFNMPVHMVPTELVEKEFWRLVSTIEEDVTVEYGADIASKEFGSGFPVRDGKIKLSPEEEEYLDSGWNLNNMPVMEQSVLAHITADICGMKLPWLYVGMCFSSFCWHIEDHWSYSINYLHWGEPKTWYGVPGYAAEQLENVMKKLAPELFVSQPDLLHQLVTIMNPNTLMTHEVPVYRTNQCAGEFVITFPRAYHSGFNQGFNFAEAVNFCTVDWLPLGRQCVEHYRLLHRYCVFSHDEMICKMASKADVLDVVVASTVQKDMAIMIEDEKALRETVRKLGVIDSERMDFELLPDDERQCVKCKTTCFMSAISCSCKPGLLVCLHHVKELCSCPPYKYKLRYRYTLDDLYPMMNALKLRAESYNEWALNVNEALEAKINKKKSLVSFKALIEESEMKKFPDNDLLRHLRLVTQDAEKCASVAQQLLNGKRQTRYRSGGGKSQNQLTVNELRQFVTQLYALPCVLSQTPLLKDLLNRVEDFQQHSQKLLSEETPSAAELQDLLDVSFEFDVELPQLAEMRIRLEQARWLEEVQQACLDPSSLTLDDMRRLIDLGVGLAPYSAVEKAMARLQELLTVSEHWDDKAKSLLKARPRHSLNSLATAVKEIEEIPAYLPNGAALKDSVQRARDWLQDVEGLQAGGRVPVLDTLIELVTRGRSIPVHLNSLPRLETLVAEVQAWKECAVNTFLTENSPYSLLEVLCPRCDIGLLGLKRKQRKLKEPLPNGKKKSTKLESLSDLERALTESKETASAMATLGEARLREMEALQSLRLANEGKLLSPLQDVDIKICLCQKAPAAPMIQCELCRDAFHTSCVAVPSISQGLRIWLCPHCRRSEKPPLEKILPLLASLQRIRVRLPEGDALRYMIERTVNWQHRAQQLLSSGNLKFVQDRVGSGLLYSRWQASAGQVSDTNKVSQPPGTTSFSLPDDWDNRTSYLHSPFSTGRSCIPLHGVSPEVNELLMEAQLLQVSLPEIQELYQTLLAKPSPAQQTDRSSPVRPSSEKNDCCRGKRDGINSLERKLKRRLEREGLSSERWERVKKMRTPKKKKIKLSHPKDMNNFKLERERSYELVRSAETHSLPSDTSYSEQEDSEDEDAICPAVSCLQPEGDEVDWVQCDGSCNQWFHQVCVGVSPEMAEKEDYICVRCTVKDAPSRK

Row | SMILES | activity change, negative = inhibition | Potency
1 | O=C(CCn1cncn1)N1CCc2[nH]nc(-c3cccc4ccccc34)c2C1 | -15% | 
2 | O=C1Nc2ccccc2CC12CCN(CC1CC1)C2 (stereo not given) | 20.3% [at 86.2 µM] | 
3 | Oc1ccc(-c2ccc(-c3nc(CCc4ccccc4)no3)cn2)cc1 |  | 25.1 µM (active)
4 | O=C(Nc1ccccc1)N1CCc2nc(-c3ccccc3)nc(-c3ccc(Cl)cc3)c2C1 | 4.08% | 
5 | COC(=O)c1ccc(COC(=O)c2ccc(N3CCOCC3)nc2)cc1 | 14.6% | 
6 | O=c1ncn(Cc2ccccc2)c2ccc(-c3ccoc3)nc12 |  | 39.8 µM (active)
7 | COc1ccc(CN2CC(Oc3ccc(F)c(F)c3)C2)cc1 | -0.531% [at 149 µM] | 
8 | O=C(c1ccc2cc[nH]c2c1)N1CCC2(CC1)N=C(c1ccc(Cl)cc1)NO2 |  | 28.2 µM (active)
9 | Cc1[nH]c2ccc(C(=O)N3CCN(C)CC3)cc2c1C | 16.8% | 
10 | COc1ccc(N2CCN(c3nc(C(=O)NC4CCCCCC4)cs3)CC2)cc1 | -9.1% | 
11 | C=CCNC(=O)C1N(C(C)C)C(=O)C12CCCCC2 (stereo not given) | -10.2% | 
12 | O=C(NCc1cccnc1)c1ccc2c(c1)n(Cc1ccc(F)cc1)c(=O)c1ccnn12 |  | 25.1 µM (active)
13 | CNC(=O)c1cccc(NC(=O)CC(C)(C(=O)O)c2ccccc2)c1 (stereo not given) | 1.72% | 
14 | CCNC(=O)[C@@H]1CCCN1[C@@H](C(=O)NC)c1ccccc1OC | -6.62% [at 86.2 µM] | 
15 | CCn1cc(-c2ccccc2)cc1C(=O)NCc1ccccn1 | -13.5% | 
16 | O=C([C@@H]1C[C@H](c2ccc(F)cc2)N([S+](=O)([O-])C2CC2)C1)N1CCN(c2ccccn2)CC1 |  | 20 µM (active)
17 | O=C(c1ccccc1F)N1CCC(c2nn(-c3ccc(Cl)cc3)c(=O)[nH]2)CC1 | -1% | 
18 | CC1CNC(C)(C)C(O)C1 (stereo not given) | 22.2% | 
19 | COc1cccc(CN2Cc3nc(-c4cc(F)cc(F)c4)ccc3OCC2=O)c1 | -26.2% [at 86.2 µM] | 
20 | CN(C)c1ncccc1CNC(=O)Cc1ccccc1F | -3.47% | 
21 | COCCNc1ncccc1-c1noc([C@@H]2CCCN2Cc2ccc3c(c2)OCO3)n1 |  | 31.6 µM (active)
22 | COCCN1CCOc2nc(-c3cccc(C)c3)ncc2C1=O | -21.3% [at 86.2 µM] | 
23 | CC(=O)NC1(C)CN(Cc2ccc(-c3ccc4c(ccn4C)c3)s2)C1 |  | 35.5 µM (active)
24 | O=C(O)CC/C(=C/c1cccc(Oc2ccc(Cl)cc2)c1)c1nc2ccccc2s1 | 344% | 
25 | O=c1oc2ccccc2cc1-c1nc(-c2ccc(F)cc2)no1 | 6.44% | 
26 | CC(=O)Nc1ccc(SC2CCCCCC2=O)cc1 (stereo not given) | -10.9% | 
27 | Cc1noc(-c2cccn3c(CNC(=O)c4ccco4)nnc23)n1 |  | 28.2 µM (active)

Row | SMILES | activity change, negative = inhibition | Potency
28 | COCC(=O)N(C1CCOCC1)C1CCN(C(=O)c2cccc(OC)c2)CC1 | 20% | 
29 | Cc1cc(NC(=O)COc2c(CO)cc(F)cc2CO)ccc1Br | -18.6% | 
30 | COc1ccc(-c2ccc3ncn(C4CC4)c(=O)c3n2)cn1 |  | 39.8 µM (active)
31 | O=C(c1cccc(C(F)(F)F)c1)N1C[C@@H](CO)[C@H](c2ccccn2)C1 | -1.06% | 
32 | COc1ccc(NC(=O)c2cc3c(N(C)Cc4ccccc4)nc(C)cn3n2)cc1F |  | 17.8 µM (active)
33 | C/C(=N/NC(=S)NCc1ccccc1)c1cccc(C(F)(F)F)c1 | -5.68% | 
34 | CCN1C(=O)C(=O)N(CC(=O)Nc2cc(C)ccc2C)C1=O | 22.3% | 
35 | O=C1CO[C@H](c2ccc(NS(=O)(=O)c3cccc(F)c3)cc2)[C@@H](CO)N1Cc1ccncc1 | 15.3% | 
36 | COC(=O)[C@H](C)NC(=O)C12CC3CC(CC(C3)C1)C2 | 16.7% | 
37 | Cc1cccc(C(C)C)c1NC(=O)CSc1nnc(-c2cc(-c3ccccc3)n[nH]2)n1N | 21.3% | 
38 | O=C(Nc1cccnc1)[C@@H]1C[C@@H](c2ccc(F)cc2)N([S+](=O)([O-])c2ccccc2)C1 | -8.21% [at 86.2 µM] | 
39 | Cc1ccc(OCc2nc(C3CCN(C(=O)CCc4nc5ccc(Cl)cc5[nH]4)CC3)no2)cc1 | -15.8% | 
40 | Cn1cc([C@@H](NC(=O)CCc2cn3ccccc3n2)C2CC(O)C2)cn1 (stereo not given in full) |  | 31.6 µM (active)
41 | CCCCC(c1nnnn1CS(=O)(=O)c1ccc(C)cc1)N1CCC(C(N)=O)CC1 (stereo not given) | 13.2% | 
42 | Cc1cc(C)c(-c2nc3ncccc3[nH]2)[nH]1 |  | 35.5 µM (active)
43 | Cc1c(-c2ccc(Cl)cc2)nc2ccccc2c1C(=O)NC1CCCCCCC1 | -6.4% | 
44 | CC(C)c1ccc(/C=C(/C#N)c2nc3ccccc3[nH]2)cc1 | -14.6% | 
45 | NC(=O)c1cccc(-c2ncc3c(n2)OCCN(CC2CC2)C3=O)c1 | -6.2% [at 86.2 µM] | 
46 | Cc1c(-c2ccccc2)nc2ccccc2c1C(=O)OCC(N)=O | -1.96% | 
47 | Cc1nn2c(c1-c1ccccc1-c1ccccc1)N(CC1CC1)CCC2 |  | 28.2 µM (active)
48 | Cc1cc(S(=O)(=O)c2cc3cc(F)cc(F)c3oc2=O)ccc1F | -3.98% | 
49 | C=CCOC/C=C/C#CCN(CC=C)Cc1ccc(OC)cc1OC | 14.3% | 
50 | Cc1cccc(C)c1OCC(O)Cn1cnc2c(cnn2-c2ccc(F)cc2)c1=O (stereo not given) | 5.4% | 
51 | COc1cccc(-c2nc(COc3ccccc3C#N)cs2)c1 | -29% | 
52 | CCCn1nc(C(=O)NCc2cccc(OC)c2)c2ccccc2c1=O | 16.7% | 
53 | CC(C)NS(=O)(=O)c1ccc(OCC(=O)NC2CCCCCC2)cc1 | 16.2% | 
54 | COc1ccccc1-c1noc(COC(=O)c2ccc3c(c2)NC(=O)CS3)n1 | -20.1% | 

Row | SMILES | activity change, negative = inhibition | Potency
55 | CCOc1ccc(-c2cc3c(=O)n(CC(=O)NCc4ccc(OC)cc4)ccn3n2)cc1 | -6.91% | 
56 | CCOc1ccccc1C(=O)N1CCC(Oc2ncccc2C(=O)N(C)C)C1 (stereo not given) | -1.4% | 
57 | COc1ccc(OC)c(NC(=O)COc2c(C)cc(C)cc2C)c1 | 9.24% | 
58 | Cc1ccc(-c2ccc3nnc(CNC(=O)c4ccccn4)n3n2)cc1 |  | 31.6 µM (active)
59 | Cc1cc(NC(=O)Nc2c(C3=CCCCC3)c(C)nn2C)ccc1Br | -2.95% | 
60 | O=C(CSc1ncnc2c1cnn2-c1ccccc1)NC(=O)NC1CCCC1 | 14.8% | 
61 | COc1ccc2nc(C)c(C(=O)N(C)CC3COc4ccccc4O3)cc2c1 (stereo not given) | -8.89% | 
62 | COc1ccccc1C(=O)N1CCC2(CC1)CC(=O)c1ccccc1O2 |  | 31.6 µM (active)
63 | Cc1ccccc1-c1ccc(C(=O)NCCCn2ccnc2C(C)C)cn1 | -17.6% | 
64 | OCCCSc1nnc(-c2c[nH]c3ccccc23)n1C1CC1 | -11.7% | 
65 | CN(C)C[C@@H]1CN(c2ncccn2)C[C@H]1NC(=O)CCc1ccccc1 |  | 28.2 µM (active)
66 | COc1ccccc1CC(=O)N1CCc2c(nc3cc(-c4ccccc4Cl)[nH]n3c2=O)C1 | -22.7% | 
67 | COc1ccccc1C(=O)NCCC(=O)N(C)Cc1cccnc1 | 15.8% | 
68 | CCC(=O)c1ccc(OC(=O)c2cc3ccccc3oc2=O)cc1 | 8.43% | 
69 | NC(=O)c1cccc(C(=O)N2CCC(c3nc4ccccc4o3)CC2)c1 | -18.1% | 
70 | CSCC[C@H](NC(=O)CSc1cc(Cl)ccc1Cl)c1nc2ccccc2[nH]1 | 4.03% | 
71 | Cc1nc2c(c(NC3CC3)n1)CCN(C(=O)CCc1cccnc1)CC2 | 17.5% | 
72 | COc1ccc(-c2nc(C3CC(=O)N(c4ccc(F)c(Cl)c4)C3)no2)cc1OC (stereo not given) |  | 31.6 µM (active)
73 | COC(=O)[C@H](Cc1ccc(OC)cc1)NC(=O)[C@@H]1CN(C(=O)c2cccc(F)c2)CCN1C(=O)c1cccc(F)c1 | 26.6% | 
74 | Cc1ccc(CN2CCNC(=O)C2CC(=O)NC2(CO)CCCC2)cc1 (stereo not given) | -28.9% | 
75 | CN1[C@@H](CCC(=O)N2CCN(c3ccccn3)CC2)CNC(=O)[C@@H]2[C@H]1CCN2Cc1csnn1 |  | 28.2 µM (active)
76 | CC(C)(C)c1ccc(OCC(=O)N2CCC(c3nc4ccccc4s3)CC2)cc1 | 10.7% [at 11.5 µM] | 
77 | CC(C)(C)c1nc(C(=O)N2CCOCC2)n2ccccc12 |  | 100 µM (active)
78 | O=C(Nc1c(F)cccc1F)c1cc(-c2ccccn2)nc2ccccc12 | -7.6% | 
79 | Fc1ccc(-c2cnc3n[nH]c(-c4ccc5c(c4)OCO5)c3n2)cc1 | 4.47% [at 86.2 µM] | 
80 | COc1ccc(N2CC(c3noc(-c4cc(OC)c(OC)c(OC)c4)n3)CC2=O)cc1 (stereo not given) | -26.1% | 
81 | CC(=O)Nc1scc(-c2cc(C)ccc2C)c1C#N | -19.7% | 

Row | SMILES | activity change, negative = inhibition | Potency
82 | Fc1ccccc1CN1CCNc2cc(Nc3cccnc3)ncc2C1 | -4.83% [at 86.2 µM] | 
83 | O=C1CC(c2nc(-c3ccc(Oc4ccccc4)cc3)no2)CN1c1ccccc1 (stereo not given) | 21.5% | 
84 | COc1cccc(NC(=O)c2csnn2)c1 | -29.2% | 
85 | COc1ccc(N2C(=O)C(C)CS2(=O)=O)cc1S(=O)(=O)Nc1ccc(N2CCCC2)cc1 (stereo not given) | -5.29% | 
86 | Cc1ccc(C(=O)N2CC[C@H](CO)[C@H](NC(=O)C3CC3)C2)cn1 | -23.3% | 
87 | Cc1ccc(C(C)C)c(OCCSc2nc3ccccc3n2CC(=O)O)c1 | -10.6% | 
88 | CCc1noc(-c2cn(C3CCN(C(=O)c4cccc(OC)c4)C3)nn2)n1 (stereo not given) | -12.9% | 
89 | O=C(CSc1ncnc2sccc12)c1ccc2c(c1)OCCCO2 | 3.77% | 
90 | O=[N+]([O-])c1cccc2nc(/C=C/c3ccc(C(F)(F)F)cc3)ccc12 | -0.0445% | 
91 | COC(=O)[C@@H]1C[C@@H](NC(=O)c2ccc(-c3nnn(C)n3)cc2)CN1C | -8.97% | 
92 | Cc1nc(-c2cn(C3CCCN(C(=O)c4cc(F)ccc4F)C3)nn2)no1 (stereo not given) | 18.6% | 
93 | COCc1nc(C2CCCN(C(=O)CCC3CCCC3)C2)no1 (stereo not given) | -7.38% | 
94 | COc1cccc(NC(=O)C2(C#N)CCCC2)c1 | 12.7% | 
95 | COc1ccc(C(=O)C(C)OC(=O)c2nn(C)c(=O)c3ccccc23)cc1 (stereo not given) | 16.9% | 
96 | O=c1oc2ccccc2c2nc(-c3ccccc3)c(-c3ccccc3)nc12 | 13.1% | 
97 | CC(C)NC(=O)NCC1Cn2cccc2C(=O)N1Cc1ccccc1 (stereo not given) | -21.5% | 
98 | COc1ccc(CNC(=O)C2CCCC2)cc1 | 7.63% | 
99 | CCOc1ccc(CC(=O)N2C[C@@H](N)C[C@H]2C(=O)NC(C)C)cc1 | -25.5% | 
100 | CN(c1ccccc1)S(=O)(=O)c1ccc(NC(=O)COc2ccccc2)cc1 | 18.6% | 
101 | CCCn1nc(C(=O)Nc2sc3c(c2C(N)=O)CCC3)c2ccccc2c1=O | -13.1% | 
102 | COc1ccc(C(=O)NCc2nnc3cc(-c4nc(C)no4)ccn23)cc1 |  | 25.1 µM (active)
103 | COc1ccc(N2CCN(C3CCCN(CC(=O)N(C)C(C)C)C3)CC2)cc1 (stereo not given) | -16.9% | 
104 | COc1ccc(OCC2(C)COc3ccc(C(=O)NC4CCOCC4)cc3N2)cc1 (stereo not given) |  | 25.1 µM (active)
105 | COc1ccc(CNc2nc3c(c(=O)[nH]c(=O)n3C)n2Cc2ccccc2)cc1 | 13.7% | 
